The source of these data is PubChem BioAssay (EPA / NIEHS).

Read-out in assay [1]: Intercellular Adhesion Molecule 1 (ICAM1), ICAM1 (gene 3383)
The assay is described as follows: BSK_3C_ICAM1: BioMAP Diversity Plus: 3C Assay for Intercellular Adhesion Molecule 1 (ICAM1) Biomarker Activity (AID 2283003; active = hit-call score of the fitted dose curve at least 0.9, where 1 is the maximum; inactive = score below 0.9). The conditions noted are these: primary human endothelial cells (HUVEC); actives raise or lower the signal. The method, boiled down:
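ELISA read-out of ICAM-1; HUVEC (primary human), 3C system, 24 h post-dosing; bidirectional fit vs DMSO baseline.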

Assay [2] addresses Peroxisome proliferator-activated receptor gamma (Homo sapiens) (UniProt P37231). The assay can be described thus: ATG_PPARg_TRANS: Attagene TRANS-FACTORIAL HepG2 Assay for human Peroxisome Proliferator-activated Receptor-gamma (PPARg) (AID 2283007). The method, boiled down: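 HepG2 cells transiently transfected with multiplexed GAL4-UAS reporter units and exogenous chimeric NR-Gal4 proteins; reporter mRNA quantified after 24 h compound exposure by RT-PCR, fluorescent labelling, HpaI digestion and capillary electrophoresis; gain-of-signal fitted versus DMSO baseline.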

Assay [3] addresses Retinoic acid receptor RXR-alpha (Homo sapiens) (UniProt P19793). The assay can be described thus: ATG_RXRa_TRANS: Attagene TRANS-FACTORIAL HepG2 Assay for human Retinoid X Receptor alpha (RXRa) (AID 2283012). The method, boiled down: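 Read-out: fluorescent reporter-transcript fragments quantified by capillary electrophoresis after RT-PCR. Transiently transfected HepG2 cells carrying GAL4-UAS reporters and NR-GAL4 chimeras were exposed to chemical for 24 h; activity scored as increase over DMSO.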

The target in assay [4] is human Retinoic Acid Receptor beta (RARb), RARB (gene 5915) (UniProt P10826). The assay can be described thus: ATG_RARb_TRANS: Attagene TRANS-FACTORIAL HepG2 Assay for human Retinoic Acid Receptor beta (AID 2283004). The method, boiled down: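 HepG2, transient MRTU transfection, NR–Gal4 chimera, 24 h treatment; RT-PCR plus CE fluorescence detection of reporter mRNA; gain of signal vs DMSO.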
human Retinoic Acid Receptor beta (RARb), RARB (gene 5915), sequence (P10826 whole entry, looked up, the tested form may be a part): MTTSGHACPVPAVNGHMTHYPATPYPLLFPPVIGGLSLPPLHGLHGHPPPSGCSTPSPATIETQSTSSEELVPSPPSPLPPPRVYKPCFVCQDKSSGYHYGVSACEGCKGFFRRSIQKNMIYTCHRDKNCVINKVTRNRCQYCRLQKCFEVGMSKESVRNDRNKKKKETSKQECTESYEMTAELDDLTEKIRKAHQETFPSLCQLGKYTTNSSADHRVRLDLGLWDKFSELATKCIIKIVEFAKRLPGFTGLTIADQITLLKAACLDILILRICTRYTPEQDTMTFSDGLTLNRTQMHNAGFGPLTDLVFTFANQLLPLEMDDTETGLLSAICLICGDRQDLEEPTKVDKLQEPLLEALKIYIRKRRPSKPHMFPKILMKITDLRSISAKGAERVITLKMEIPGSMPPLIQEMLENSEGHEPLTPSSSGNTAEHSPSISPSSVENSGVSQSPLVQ

Assay [5] concerns the target Retinoic acid receptor alpha (Homo sapiens) (UniProt P10276). The assay is described as follows: ATG_RARa_TRANS: Attagene TRANS-FACTORIAL HepG2 Assay for human Retinoic Acid Receptor alpha (RARa) (AID 2283005). The method, boiled down:
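HepG2 cells transiently transfected with multiple reporter units expressing chimeric RARα-GAL4 fusion, with GAL4-UAS-driven reporters. After 24 h compound exposure, reporter mRNA induction quantified by RT-PCR and capillary electrophoresis with fluorescent labeling; gain-of-signal fitted relative to DMSO control.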

In assay [6] the target is Nuclear receptor subfamily 1 group I member 2 (Homo sapiens) (UniProt O75469). The assay can be described thus: ATG_PXR_TRANS: Attagene TRANS-FACTORIAL HepG2 Assay for human Pregnane X Receptor (PXR) (AID 2283008). The method, boiled down:
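Multiplexed TRANS reporter panel in HepG2; this component tracks PXR-Gal4-driven reporter mRNA after 24 h dosing, measured by RT-PCR with capillary electrophoresis fluorescence, fitted against DMSO.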

Assay [7] concerns the target human RAR-related Orphan Receptor beta (RORb), RORB (gene 6096) (UniProt Q92753). The assay can be described thus: ATG_RORb_TRANS: Attagene TRANS-FACTORIAL HepG2 Assay for human RAR-related Orphan Receptor beta (RORb) (AID 2283010). The method, boiled down: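 HepG2, transient MRTU transfection (GAL4-UAS reporters, exogenous NR-Gal4 chimeras); 24 h compound exposure; total RNA → RT-PCR → 6-FAM primer extension → HpaI digest → CE fluorescence. Positive direction vs DMSO baseline.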

Assay [8] concerns the target human RAR-related Orphan Receptor gamma (RORg), RORC (gene 6097) (UniProt P51449). The assay can be described thus: ATG_RORg_TRANS: Attagene TRANS-FACTORIAL HepG2 Assay for human RAR-related Orphan Receptor gamma (RORg) (AID 2283011). The method, boiled down:
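Activity is scored as increase in GAL4-UAS reporter mRNA over DMSO, detected by fluorescent RT-PCR and capillary electrophoresis in HepG2 cells transiently expressing a RORg-Gal4 chimera, 24 h after dosing.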

For assay [9], the target named is human Retinoic Acid Receptor gamma (RARg), RARG (gene 5916) (UniProt P13631). The assay can be described thus: ATG_RARg_TRANS: Attagene TRANS-FACTORIAL HepG2 Assay for human Retinoic Acid Receptor gamma (RARg) (AID 2283009). The method, boiled down:
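Readout: reporter transcript levels via RT-PCR, 6-FAM primer-extension labelling, HpaI digestion and capillary electrophoresis. Cells: HepG2 carrying transfected RARg-GAL4 chimera plus UAS reporter set. Dosing 24 h; DMSO negative control.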

Inconclusive results are not listed. Calls of active or inactive are those of the source. The calls were made as follows, unless noted: active = hit-call score of the fitted dose curve at least 0.9, where 1 is the maximum; inconclusive = response in the unintended direction; inactive = score below 0.9.

Peroxisome proliferator-activated receptor gamma (Homo sapiens), sequence (P37231 whole entry, looked up, the tested form may be a part): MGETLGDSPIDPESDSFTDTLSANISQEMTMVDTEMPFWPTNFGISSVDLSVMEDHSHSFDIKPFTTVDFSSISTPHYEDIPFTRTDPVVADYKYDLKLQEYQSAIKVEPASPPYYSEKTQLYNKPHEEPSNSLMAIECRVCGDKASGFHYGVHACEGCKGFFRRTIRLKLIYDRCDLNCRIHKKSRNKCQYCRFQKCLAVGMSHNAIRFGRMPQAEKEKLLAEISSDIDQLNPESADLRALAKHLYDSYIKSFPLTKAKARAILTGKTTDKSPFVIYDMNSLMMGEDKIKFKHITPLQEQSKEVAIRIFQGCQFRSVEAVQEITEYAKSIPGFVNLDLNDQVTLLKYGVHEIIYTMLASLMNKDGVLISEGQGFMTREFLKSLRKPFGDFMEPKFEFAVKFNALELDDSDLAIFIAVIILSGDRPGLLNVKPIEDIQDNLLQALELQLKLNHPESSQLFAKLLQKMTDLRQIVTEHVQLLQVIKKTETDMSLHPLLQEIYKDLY
Nuclear receptor subfamily 1 group I member 2 (Homo sapiens), sequence (O75469 whole entry, looked up, the tested form may be a part): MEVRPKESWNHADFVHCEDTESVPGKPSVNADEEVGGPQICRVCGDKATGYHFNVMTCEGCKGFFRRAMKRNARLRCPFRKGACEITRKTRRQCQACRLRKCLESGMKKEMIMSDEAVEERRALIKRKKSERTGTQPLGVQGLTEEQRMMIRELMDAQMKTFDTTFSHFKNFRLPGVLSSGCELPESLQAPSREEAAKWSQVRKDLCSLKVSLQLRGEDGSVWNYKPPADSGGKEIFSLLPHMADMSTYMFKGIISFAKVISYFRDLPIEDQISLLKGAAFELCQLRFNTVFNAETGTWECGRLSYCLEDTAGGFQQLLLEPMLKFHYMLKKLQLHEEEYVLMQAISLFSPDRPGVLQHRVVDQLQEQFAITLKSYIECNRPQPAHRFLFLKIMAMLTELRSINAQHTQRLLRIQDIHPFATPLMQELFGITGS
human RAR-related Orphan Receptor beta (RORb), RORB (gene 6096), sequence (Q92753 whole entry, looked up, the tested form may be a part): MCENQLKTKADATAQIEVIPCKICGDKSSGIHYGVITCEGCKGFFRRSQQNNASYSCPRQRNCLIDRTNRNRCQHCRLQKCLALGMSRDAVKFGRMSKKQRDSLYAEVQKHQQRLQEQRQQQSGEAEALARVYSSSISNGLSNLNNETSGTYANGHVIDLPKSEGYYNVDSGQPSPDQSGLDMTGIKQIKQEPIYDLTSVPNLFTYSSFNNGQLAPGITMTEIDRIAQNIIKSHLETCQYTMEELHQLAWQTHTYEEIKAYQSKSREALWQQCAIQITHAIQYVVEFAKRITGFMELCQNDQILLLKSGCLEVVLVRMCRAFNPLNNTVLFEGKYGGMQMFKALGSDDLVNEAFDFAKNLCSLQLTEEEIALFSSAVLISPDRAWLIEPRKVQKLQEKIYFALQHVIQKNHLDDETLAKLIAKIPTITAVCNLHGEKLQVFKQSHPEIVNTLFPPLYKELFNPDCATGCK
human Retinoic Acid Receptor gamma (RARg), RARG (gene 5916), sequence (P13631 whole entry, looked up, the tested form may be a part): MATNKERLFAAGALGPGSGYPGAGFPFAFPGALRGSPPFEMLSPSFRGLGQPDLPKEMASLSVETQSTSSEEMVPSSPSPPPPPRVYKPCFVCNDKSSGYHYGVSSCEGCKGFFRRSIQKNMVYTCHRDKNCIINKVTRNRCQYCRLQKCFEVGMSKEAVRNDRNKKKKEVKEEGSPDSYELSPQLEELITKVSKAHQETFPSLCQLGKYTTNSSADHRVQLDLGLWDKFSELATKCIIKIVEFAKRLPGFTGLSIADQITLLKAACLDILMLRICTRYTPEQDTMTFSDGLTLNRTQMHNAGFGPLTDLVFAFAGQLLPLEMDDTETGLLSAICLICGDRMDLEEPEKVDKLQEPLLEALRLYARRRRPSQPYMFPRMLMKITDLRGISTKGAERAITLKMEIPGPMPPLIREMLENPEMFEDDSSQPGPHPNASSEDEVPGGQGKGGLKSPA
Retinoic acid receptor RXR-alpha (Homo sapiens), sequence (P19793 whole entry, looked up, the tested form may be a part): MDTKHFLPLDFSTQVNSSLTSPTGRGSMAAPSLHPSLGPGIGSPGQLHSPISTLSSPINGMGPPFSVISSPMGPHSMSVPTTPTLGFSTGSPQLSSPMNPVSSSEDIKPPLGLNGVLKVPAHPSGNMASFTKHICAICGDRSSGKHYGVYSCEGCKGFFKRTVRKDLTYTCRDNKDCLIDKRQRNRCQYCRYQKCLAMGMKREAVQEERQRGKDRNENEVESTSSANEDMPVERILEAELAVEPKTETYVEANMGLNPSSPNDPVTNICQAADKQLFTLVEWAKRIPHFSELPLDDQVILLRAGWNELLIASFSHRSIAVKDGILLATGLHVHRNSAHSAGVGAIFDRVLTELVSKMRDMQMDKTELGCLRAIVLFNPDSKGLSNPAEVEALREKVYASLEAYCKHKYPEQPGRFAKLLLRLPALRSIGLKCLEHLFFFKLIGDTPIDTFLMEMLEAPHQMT
Retinoic acid receptor alpha (Homo sapiens), sequence (P10276 whole entry, looked up, the tested form may be a part): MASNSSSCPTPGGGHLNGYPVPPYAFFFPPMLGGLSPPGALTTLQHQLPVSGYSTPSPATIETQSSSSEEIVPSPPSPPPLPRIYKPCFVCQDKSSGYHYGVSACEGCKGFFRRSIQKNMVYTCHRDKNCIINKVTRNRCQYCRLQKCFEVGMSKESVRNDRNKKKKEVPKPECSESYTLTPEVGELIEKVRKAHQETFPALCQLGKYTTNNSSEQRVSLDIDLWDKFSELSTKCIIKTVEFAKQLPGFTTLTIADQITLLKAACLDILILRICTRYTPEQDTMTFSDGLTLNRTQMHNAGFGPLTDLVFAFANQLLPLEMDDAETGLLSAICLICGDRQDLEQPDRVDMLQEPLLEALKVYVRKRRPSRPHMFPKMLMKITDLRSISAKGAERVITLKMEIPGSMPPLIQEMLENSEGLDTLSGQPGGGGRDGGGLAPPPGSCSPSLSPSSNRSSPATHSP
human RAR-related Orphan Receptor gamma (RORg), RORC (gene 6097), sequence (P51449 whole entry, looked up, the tested form may be a part): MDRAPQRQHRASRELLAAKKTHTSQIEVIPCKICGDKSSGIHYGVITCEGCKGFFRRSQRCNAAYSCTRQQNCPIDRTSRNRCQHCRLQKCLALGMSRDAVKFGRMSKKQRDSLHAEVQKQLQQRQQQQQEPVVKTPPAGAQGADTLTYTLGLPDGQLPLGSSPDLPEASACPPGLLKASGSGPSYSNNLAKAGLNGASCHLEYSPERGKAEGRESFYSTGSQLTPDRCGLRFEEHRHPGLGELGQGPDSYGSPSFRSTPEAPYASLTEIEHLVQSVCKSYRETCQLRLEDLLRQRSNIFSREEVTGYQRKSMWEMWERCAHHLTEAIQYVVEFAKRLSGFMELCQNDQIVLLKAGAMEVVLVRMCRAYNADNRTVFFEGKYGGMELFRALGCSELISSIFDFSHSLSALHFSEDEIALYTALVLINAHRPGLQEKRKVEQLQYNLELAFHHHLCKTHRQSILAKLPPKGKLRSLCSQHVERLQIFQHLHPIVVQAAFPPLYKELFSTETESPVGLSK

For `CN1C(=O)N(C)C(O)C1O` (stereo not drawn), the result in assay [1], in assay [2] and in assay [3] was inactive.
With `CC/C=C\CCOC(=O)CCCCC`, the call in assay [4], in [5], in assay [6] and in assay [3] was inactive.
For the compound `CC(C)C1=CC2=CC[C@@H]3[C@](C)(CCC[C@@]3(C)C(=O)O)[C@H]2CC1`, the compound was classed as inactive in assay [4], in [7] and in [3]. For the same compound, the AC50 (commonly the concentration giving half of the maximal activity seen) in [2] was 43.9 µM (active); in [6], 1.55 µM (active).
For the compound `COCc1c(C(C)C)nc(C(C)C)c(/C=C/[C@@H](O)C[C@@H](O)CC(=O)O)c1-c1ccc(F)cc1`, the result in assay [1] and in assay [3] was inactive. Moreover, the AC50 is 12.8 µM (active) in [2] and 1.76 µM (active) in assay [6].
Take `Nc1cccc(C(F)(F)F)c1`: the result in [4], in assay [2], in assay [6] and in assay [8] was inactive.
In the case of `Nc1ccc2cc3ccccc3cc2c1`, the call in assay [4], in assay [6], in assay [9], in assay [7], in [8] and in assay [3] was inactive. The AC50 in assay [2] was 26.8 µM (active).
For the compound `CCN(CC#N)c1cccc(C)c1`, the result in [4], in [2], in [6] and in [8] was inactive.
As for `Cc1cc(C)c(C)c(O)c1`, the compound was classed as inactive in assay [4], in assay [2], in [6] and in assay [3].
Take `C(=CC=Nc1ccccc1)C=CNc1ccccc1`: the outcome in assay [4], in assay [5], in [2], in assay [6], in [9] and in assay [3] was inactive.
In the case of `Cc1c(C)c([N+](=O)[O-])c(C(C)(C)C)c([N+](=O)[O-])c1C`, the result in assay [4], in assay [5], in assay [2], in [7] and in [8] was inactive. For the same compound, the figures for the AC50 in assay [6] and in assay [3] were 2 µM (active) and 12.7 µM (active), respectively.
Take `CCc1nccnc1C`: the call in [4], in assay [2], in assay [6], in assay [7] and in assay [3] was inactive.
As for `CCOC(=O)Cc1cccc2ccccc12`, the result in assay [4], in [6], in assay [9] and in assay [3] was inactive. Besides, in assay [2], the AC50 was 44.5 µM (active).
Take `C[Si](C)O[Si](C)(C)O[Si](C)(C)O[Si](C)C`: the compound was called inactive in assay [4], in assay [2], in assay [6], in assay [9] and in assay [3].
With `O=C1C(N(CO)C(=O)NCO)N(CO)C(=O)N1CO` (stereo not drawn), the compound was classed as inactive in assay [4], in assay [2], in assay [9], in assay [7] and in assay [8].
In the case of `C=C(C)c1cccc(C(C)(C)N=C=O)c1`, the result in assay [4] and in assay [8] was inactive. Moreover, the AC50 is 5.62 µM (active) in [2] and 0.0915 µM (active) in [6].
Consider `Nc1nc2ccccc2[nH]1`, for which the outcome in [4], in assay [2] and in [6] was inactive.
On to `CCCCCCCC[N+](C)(CCCCCCCC)CCCCCCCC`, for which the result in assay [4], in [5], in [2] and in [9] was inactive.
Take `CO[Si](OC)(OC)c1ccccc1`: the result in [1] and in assay [6] was inactive.
For `C=C[Si](C)(C)O[Si](C)(C)C=C`, the result in assay [4], in [5], in [9], in assay [7], in assay [8] and in assay [3] was inactive.
Take `c1ccc2c(c1)ccc1cc3c(ccc4ccccc43)cc12`: the result in [1], in assay [6], in assay [9], in [7], in [8] and in [3] was inactive.
For the compound `CC(C)=CCC/C(C)=C\C#N`, the outcome in assay [4], in assay [2], in assay [7] and in assay [8] was inactive. In assay [6], the AC50 is 29.3 µM (active).
Turning to `CCCCCCCCC(=O)OCC`, the result in [4], in assay [2], in [6], in assay [9] and in assay [3] was inactive.
As for `CC(C)(C)c1n[nH]c(=O)n(N)c1=O`, the compound was classed as inactive in assay [4], in assay [2], in [6], in assay [9], in assay [8] and in assay [3].
Take `CCO[Si](C)(OCC)OCC`: the outcome in assay [1], in assay [6] and in assay [7] was inactive.
In the case of `O=C1CCCN1CCO`, the result in [1], in assay [6], in [7] and in assay [8] was inactive.
Take `Cc1ccccc1C`: the compound was called inactive in [4], in assay [5], in assay [2], in assay [6], in [9] and in [3].
Turning to `CCCc1ccc(OC)cc1`, the result in assay [4], in assay [2], in assay [6], in assay [7] and in [8] was inactive.
In the case of `COCC(C)N` (stereo not drawn), the call in [4], in [2], in [6], in assay [8] and in assay [3] was inactive.
With `COc1ccc(C(Cl)=C(c2ccc(OC)cc2)c2ccc(OC)cc2)cc1`, the compound was called inactive in assay [4], in assay [5], in assay [9], in assay [8] and in assay [3]. The concentration at half-maximal activity (AC50) in assay [6] is 3.67 µM (active).
Regarding `CC[C@H]1OC(=O)[C@H](C)[C@@H](O[C@H]2C[C@@](C)(OC)[C@@H](O)[C@H](C)O2)[C@H](C)[C@@H](O[C@@H]2O[C@H](C)C[C@H](N(C)C)[C@H]2O)[C@](C)(O)C[C@@H](C)C(=NOCOCCOC)[C@H](C)[C@@H](O)[C@]1(C)O`, the compound was called inactive in [4], in assay [5], in assay [6] and in assay [8].
On to `c1c[nH]cn1`, for which the compound was classed as inactive in assay [4], in [2], in assay [6], in assay [9] and in assay [7].
As for `O=C1CCCC1`, the call in [4], in assay [5], in [7], in [8] and in assay [3] was inactive.
For `O=C1c2cccc(O)c2C(=O)c2c(O)cc(CO)cc21`, the compound was called inactive in assay [4], in assay [5] and in [3]. Besides, the AC50 was 50.3 µM (active) in [2] and 5.78 µM (active) in assay [6].
Turning to `O=c1n(CCO)c(=O)n(CCO)c(=O)n1CCO`, the call in assay [4], in assay [5], in assay [9], in assay [7], in assay [8] and in assay [3] was inactive.
